An excerpt weighted towards active compounds, which were near 21% of everything screened.
ClpP mod: qHTS Assay for Activators of ClpP | purified B. subtilis ClpP, FRET peptide cleavage, 20 min | Potency, µM (highest dose often 57.5 µM), for inactives: top-dose activity change, negative = active | hit rate 1.9% among 340,000 | AID 651965, 2013; active means well fitted falling curve with a large enough effect; inconclusive means small, poorly fitted or top-dose-only effect; inactive means no such curve, though single readings can be large or run the other way; further: potency means the concentration at half of the fitted maximal effect; the source files actives as falling curves though it sought activators and does not explain the sign; nearly all actives have a fitted effect of over 65% in size
Target sequence (P80244 whole entry, looked up): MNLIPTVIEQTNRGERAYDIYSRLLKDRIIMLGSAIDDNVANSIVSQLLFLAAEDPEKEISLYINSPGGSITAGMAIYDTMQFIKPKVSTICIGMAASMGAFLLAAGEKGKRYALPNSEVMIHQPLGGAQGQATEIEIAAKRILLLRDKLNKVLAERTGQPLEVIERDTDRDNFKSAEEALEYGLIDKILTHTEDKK
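FRET quenching reversal measured ClpP activation: 10 microg/mL B. subtilis ClpP at pH 8 with the FRET-FV decapeptide, read at 430 nm after 320 nm excitation. The 20-min minus 0-min signal was scaled between DMSO/no-enzyme wells and ADEP (5.8 microM final).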
IL1B secr inh: inhibitors of inflammasome signaling (IL-1 beta secretion). hit rate 4.7% among 360,000. THP-1 LPS/ATP IL-1B secretion, AlphaLISA, 16 h; stronger effect = lower value. activity change, % at 57.5 µM; in the data active means activity change below about -50%; inconclusive means mostly about -30% to -49%; further: on the % scale 0 is the no-effect control and ±100 the full control effect
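Secreted IL-1B measured by AlphaLISA bead assay after 16 h compound exposure of THP-1 cells; compounds (final up to 57.5 uM) added 1 h before LPS (250 ng/mL) and ATP (1.25 mM) stimulation; lower signal means less secretion.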
TDP1 cell CPT: growth inhibition of DT40 Tdp1-/-;hTDP1 cells with camptothecin (screen for TDP1 inhibitors); Potency, µM (top dose mostly 46.2 µM), inactives show at the highest dose activity change, negative = growth inhibition, hits mostly inhibitors; chicken DT40 Tdp1-/-;hTDP1 cells + 20 nM CPT, ATP luminescence, 48 h; hit rate 12% among 420,000; further: potency means the concentration at half of the fitted maximal effect; on the % scale 0 is the no-effect control and ±100 the full control effect; nearly all actives have a fitted effect of over 55% in size
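Chicken DT40 Tdp1-/- cells complemented with human TDP1, 400 cells/well, exposed to compounds plus 20 nM camptothecin for at least 48 h at 37 C; viability read as ATP content by CellTiter-Glo luminescence.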
DT40 TDP1 no CPT: qHTS for Inhibitors of human tyrosyl-DNA phosphodiesterase 1 (TDP1): qHTS in cells in absence of CPT; DT40 Tdp1-/- hTDP1 cells, no CPT, ATP luminescence, 48 h; Potency, µM (top dose mostly 46.2 µM), for inactives: at the highest dose activity change, negative = growth inhibition, usual class: inhibitors; hit rate 15% among 420,000; AID 686978, 2013; further: potency means the concentration at half of the fitted maximal effect; on the % scale 0 is the no-effect control and ±100 the full control effect; nearly all actives have a fitted effect of over 55% in size
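Cells were dispensed at 400 per well, compounds added by pin tool, plates incubated ≥48 hr at 37 °C, then CellTiter-Glo added for 30 min at room temperature before luminescence reading. Line: DT40 Tdp1-/- complemented with hTDP1; camptothecin omitted.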
DRD3 agonist: D3 dopamine receptor (human) agonism; hit rate 0.58% among 410,000; AID 652048; max activation, %; D3R DiscoveRx beta-arrestin cells, luminescence, 90 min; P35462; in the data active means max activation above about 30%; further: 0% is about no effect
Target sequence (P35462 whole entry, looked up): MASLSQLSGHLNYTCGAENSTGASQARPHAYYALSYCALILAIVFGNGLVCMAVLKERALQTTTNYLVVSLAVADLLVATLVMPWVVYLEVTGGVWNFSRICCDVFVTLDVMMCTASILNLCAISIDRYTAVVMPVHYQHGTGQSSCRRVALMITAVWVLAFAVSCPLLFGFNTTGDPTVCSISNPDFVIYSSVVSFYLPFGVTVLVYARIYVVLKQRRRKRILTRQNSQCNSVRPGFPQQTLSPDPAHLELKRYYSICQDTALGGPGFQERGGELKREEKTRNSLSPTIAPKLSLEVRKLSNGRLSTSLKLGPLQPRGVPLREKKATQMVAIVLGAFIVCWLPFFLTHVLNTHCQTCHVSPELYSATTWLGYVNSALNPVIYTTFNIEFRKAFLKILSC
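Cells at 1500/well, incubated overnight, then treated with pinned compounds (dopamine as control) for 90 min at 37 degrees C. DiscoveRx reagent added for 30 - 60 minutes at room temperature; luminescence read.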
D3 antag: antagonists of human D3 dopamine receptor. hit rate 2.5% among 360,000. P35462. max response, negative = inhibition, %. AID 652054. D3R cells, DiscoveRx beta-arrestin luminescence, antagonist mode; stronger effect = lower value; in the data active means max response below about -50%; inconclusive means no clear call, values can overlap the other calls; further: on the % scale 0 is the no-effect control and ±100 the full control effect
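Cells expressing the human receptor were seeded at 1500 cells/well, incubated overnight at 37 degrees C in 5% CO2, then exposed to library compounds with dopamine controls for 90 minutes at 37 degrees C before luminescent detection.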
The depositor's hits bear a star; u = inconclusive; x = no result shown. Unless noted, the call rests on the fitted dose curve; in most records, active means well fitted inhibition curve with a large enough effect; inconclusive means small, poorly fitted or top-dose-only effect; inactive means flat fitted curve, though single readings scatter.

SMILES	ClpP mod	IL1B secr inh	TDP1 cell CPT	DT40 TDP1 no CPT	DRD3 agonist	D3 antag
O=S(=O)(c1ccccc1)N1CCC2(CCN(C(c3ccccc3)c3ccccc3)CC2)CC1	x	x	-8%	u	x	x
CC(C)(C)c1ccc(C(=O)N2CCOC23CCCCC3)cc1	-3%	32	15µM*	13µM*	-7	16
CCOc1cccc(/C=N/NC(=O)c2cc(-c3cccn3C)n[nH]2)c1O	x	118	5.8µM*	9.2µM*	15	8
CC(NC(=O)CN1CCCC1)c1ccccc1 (configuration not stated)	-2%	-10	11%	5%	-2	7
CC(C)c1nnc(NC(=O)c2ccc(N3C(=O)CCC3=O)cc2)s1	-1%	9	4%	7%	7	6
Fc1cccc(NC(=S)NC2CCCCCCC2)c1	-2%	u	23µM*	u	-6	-5
Cc1nc2ccccn2c1C(=O)N/N=C/c1ccc([N+](=O)[O-])o1	1%	28	2.9µM*	5.8µM*	1	-11
Cc1ccc(C2c3[nH]c4ccccc4c3CCN2C(=O)Nc2ccc(C)c(C)c2)cc1 (configuration not stated)	-10%	x	u	u	-12	x
O=[N+]([O-])c1ccc(N2CCN(C(=S)Nc3cccc(F)c3)CC2)cc1	-1%	-20	8.2µM*	9.2µM*	0	3
O=[N+]([O-])c1ccc(N2CCN(c3ccc([N+](=O)[O-])cc3CO)CC2)c(CO)c1	0%	-24	2.3µM*	2.9µM*	-2	-1
O=C(CCN1C(=O)S/C(=C\c2cccs2)C1=O)NC1=NCCS1	-6%	8	-3%	-19%	1	39
O=C(O)c1ccc2[nH]c3c(c2c1)CSCC3	2%	-18	-1%	1%	4	-12
Cc1csc(SCC(=O)Nc2sccc2C(N)=O)n1	0%	-9	-15%	-28%	-7	9
O=C(NC1CCCc2ccccc21)c1ccc2c(c1)sc1nc(-c3ccc(F)cc3)cn12 (configuration not stated)	u	x	u	u	2	x
Cc1cccc2nnc(-c3ccccc3)n12	1%	7	7%	11%	1	-6
COc1ccc(CN(C)C(=O)CCCNC(=O)c2ccc(Cl)cc2)cc1	x	0	-11%	-15%	-4	-5
CCCCCCCCCC[n+]1cccc2cc(Br)ccc21	-1%	x	0.63µM*	1.3µM*	x	x
Cc1ccc(NC(=O)CS(=O)CC(=O)Nc2cccc(C)c2C)cc1F (configuration not stated)	0%	11	15%	-7%	-2	0
S=C(NCCc1ccccn1)NC1CCCCC1	-3%	-22	-27%	2%	-2	18
COc1ccc(OCCCCc2c(C)n[nH]c2C)cc1	x	-4	23µM*	u	10	-1
CCN1CCN(c2c(S(=O)(=O)c3ccccc3)cnc3ccc(Cl)cc23)CC1	-8%	x	-21%	u	-20	x
COc1ccc(C(O)c2nc(-c3ccncc3)cs2)cc1 (configuration not stated)	-3%	46	18µM*	10µM*	2	16
O=C(Nc1ccccc1)C1=C(c2ccccc2)S(=O)(=O)CCS1(=O)=O	x	-95*	0.058µM*	0.026µM*	-22	-105*
COc1cccc(CC(=O)NCC2Cc3cc(Cl)cc(-c4ncccn4)c3O2)c1 (configuration not stated)	x	x	u	-28%	x	x
O=[N+]([O-])c1cc(S(=O)(=O)N2CCCCCC2)ccc1Cl	x	-104*	u	8.2µM*	2	-15
SMILES	ClpP mod	IL1B secr inh	TDP1 cell CPT	DT40 TDP1 no CPT	DRD3 agonist	D3 antag
COc1cc2c(C(=O)O)c(C)n(CC(C)C)c2c2ccccc12	35µM*	33	2%	-29%	5	21
CCCCCn1c(=O)[nH]c2cc(C(=O)N3CCN(c4cc(Cl)ccc4C)CC3)ccc2c1=O	-4%	x	u	u	3	x
CCn1c(CC(=O)Nc2ccc(Cl)c(Cl)c2)nnc1SCc1ccc(C)cc1	0%	-14	11%	u	7	-93*
O=C(Nc1ccc(Cl)cc1)c1ccc2c(=O)n3c(nc2c1)CCCCC3	19%	29	u	u	3	23
COc1ccc(NC(=O)Nc2ccc3nonc3c2)cc1	x	x	2%	u	-11	-26
CCOc1ccc(OCC(=O)NCCS(=O)(=O)N2CCN(c3cccc(Cl)c3)CC2)cc1	-1%	x	u	u	-8	x
S=C(NCc1ccccn1)NN=Cc1ccccn1	-2%	94	0.15µM*	0.15µM*	5	8
NS(=O)(=O)c1ccc(O)c(NC(=O)c2ccc([N+](=O)[O-])o2)c1	x	-61*	u	u	4	-16
CSc1nnc(-c2cc(-c3ccc(C)cc3)nc3ccccc23)o1	35µM*	-2	-10%	u	9	36
CC12CN3CC(c4ccccc4)(CN(C1)C3c1ccc(O)cc1)C2=O (configuration not stated)	0%	x	-6%	u	-7	x
COc1cc2c(C#CCCCO)c(-c3ccc(C#N)cc3)oc(=O)c2cc1OC	14µM*	7	-19%	-20%	6	23
CC(C)c1cccc(C(C)C)c1NC(=O)c1ccccc1	0%	-2	-4%	18%	-1	10
CCCCCCC(=O)N(O)C1CC(=O)N(c2ccc(F)cc2)C1=O (configuration not stated)	0%	-88*	1.6µM*	2.9µM*	-27	u
CCOC(=O)c1cnc(/N=C/N(C)C)s1	x	-11	1%	-8%	-7	-2
Cc1ccc(S(=O)(=O)N(CC(O)Cn2c3ccccc3c3ccccc32)c2cccc(C(=O)NCCO)c2)cc1 (configuration not stated)	-3%	x	x	x	0	x
O=C(Nc1ccc(C(=O)O)cc1)/C(=C\c1ccco1)NC(=O)c1ccco1	x	-9	-9%	-6%	-8	-8
COCCNC(=O)c1sc2nc3n(c(=O)c2c1C)CCC3	-26%	x	3%	-14%	4	x

Compound activity as filed in PubChem.
